Screens (PubChem)
Hits are enriched below; roughly 2.9% of the tested compounds scored in any of these assays.
Myeloid diff 2 = myeloid differentiation induction | ER-HoxA9 myeloid progenitors, lysozyme-GFP differentiation, flow cytometry | calls only at 10 µM | actives 1% (n = 360,000) | AID 624256;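 active means normalized GFP-positive differentiation at or above the plate's own cutoff, the solvent-only control mean plus 3 SD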;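 further: cells exposed to compound for four days before flow analysis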
Cardio protect = myocardial damage modulation in H9c2 cells; H9c2 cardiomyocytes, H2O2 injury protection, ATPLite, 2 h; protection from H2O2 cell death, % at 20 µM; AID 588492; actives 0.63% (n = 360,000);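 active means compounds giving at least 50% protection of heart cells from peroxide-induced death in the single-dose screen, raw or plate-pattern-corrected value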;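 further: 0% = DMSO wells with peroxide and 100% = DMSO wells without peroxide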
ABHD5-PLIN5 inh = inhibitors of human ABHD5-perilipin-5 interaction. Q00G26+Q8WTS1. Split G. princeps luciferase complementation, luminescence, 4 h. inhibition, % at 4 µM. actives 0.78% (n = 360,000). AID 602281;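 active means inhibition above the mean inhibition across every tested compound plus 3 SD, cut at about 22% in these data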;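 further: 0% = DMSO only wells and the 100% control is not disclosed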
Target sequence (Q00G26 whole entry, looked up): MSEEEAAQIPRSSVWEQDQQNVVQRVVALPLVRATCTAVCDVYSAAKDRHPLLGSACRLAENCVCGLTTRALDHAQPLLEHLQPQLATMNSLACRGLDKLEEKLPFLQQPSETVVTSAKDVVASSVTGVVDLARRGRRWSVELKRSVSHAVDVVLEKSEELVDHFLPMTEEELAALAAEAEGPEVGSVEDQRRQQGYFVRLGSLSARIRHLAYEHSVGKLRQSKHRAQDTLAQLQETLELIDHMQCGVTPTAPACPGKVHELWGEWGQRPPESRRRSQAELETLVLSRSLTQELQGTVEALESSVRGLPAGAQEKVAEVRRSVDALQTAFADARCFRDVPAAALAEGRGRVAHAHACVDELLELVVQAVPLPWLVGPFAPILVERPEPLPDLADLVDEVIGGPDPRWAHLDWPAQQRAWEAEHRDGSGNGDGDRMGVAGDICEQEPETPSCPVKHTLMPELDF
Target sequence (Q8WTS1 whole entry, looked up): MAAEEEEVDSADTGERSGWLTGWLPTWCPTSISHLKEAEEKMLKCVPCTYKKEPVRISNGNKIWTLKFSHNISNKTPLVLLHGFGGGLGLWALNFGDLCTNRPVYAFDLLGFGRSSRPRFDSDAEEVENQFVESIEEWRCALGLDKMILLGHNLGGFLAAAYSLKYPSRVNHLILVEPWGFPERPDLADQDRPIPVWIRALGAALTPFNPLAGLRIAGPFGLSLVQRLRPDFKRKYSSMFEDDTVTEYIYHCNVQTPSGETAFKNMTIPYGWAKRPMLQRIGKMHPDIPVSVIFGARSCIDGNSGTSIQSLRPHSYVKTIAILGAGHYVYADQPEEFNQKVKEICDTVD
Rtt109 HAT inh = blocks Candida albicans Rtt109/Vps75 acetyltransferase activity | inhibition, % at 34.9 µM | actives 0.16% (n = 330,000) | purified Rtt109/Vps75, ThioGlo CoA-SH fluorescence, 4 h | Q5AAJ8;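 active means inhibition of at least 50% in every replicate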
DAGLB inhibitor = blocks human DAGLB lipase activity; inhibition, % at 5.17 µM; actives 0.059% (n = 340,000); HEK293T DAGLB membrane lysate, EnzChek fluorogenic substrate; Q8NCG7; in the data active means inhibition above about 34%;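 further: 0% = enzyme with vehicle and 100% = wells lacking enzyme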
sPLA2-III inh = Inhibits HGIII-sPLA2 liposome hydrolysis, primary screen; QFRET BODIPY PC-A2 liposome hydrolysis, fluorescence; inhibition, % at 12.2 µM; AID 743126; actives 0.56% (n = 370,000);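 active means inhibition above mean plus 3 SD of compounds lying within the high and low control bounds, cut at about 19% in these data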;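 further: 0% = median of test compound wells and 100% = no enzyme DMSO wells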
Starred values were filed as active, the others as inactive; i = inactive; x = no result given; + = active, no number.

SMILES	Myeloid diff 2	Cardio protect	ABHD5-PLIN5 inh	Rtt109 HAT inh	DAGLB inhibitor	sPLA2-III inh
COc1ccc(Cc2c(-c3ccco3)nc3ccc(Br)cn23)c(C)c1	i	-6	43*	x	x	4
CCN(c1ccccc1)S(=O)(=O)c1ccc(C(=O)Nc2nnc(-c3ccco3)o2)cc1	i	14	7	10	6	-6
COc1ccc2cc3cc(C(=O)Nc4cc(OC)c(OC)c(OC)c4)oc3nc2c1	i	58*	4	-17	1	-10
CCN(CC)CCN(C(=O)c1cccc(N2C(=O)CCC2=O)c1)c1nc2cc3c(cc2s1)OCO3	i	-2	4	-1	1	7
COc1ccc(CC(N)c2csc(Nc3cc(NCCCO)ncn3)n2)cc1 (centres undefined)	+	14	8	x	x	-12
C[C@H](O)[C@@]1(O)CC[C@H]2[C@@H]3CC[C@@H]4C[C@H](O)CC[C@]4(C)[C@H]3CC[C@@]21C	i	-2	0	-3	-1	-2
Nc1cccc(-c2cccc3nncn23)c1	i	12	-12	x	x	5
Oc1ccc(Cl)cc1C=Nc1ccc2c3c(cccc13)CC2	i	91*	0	-1	-5	-102
Cc1ccc(C(=O)NCc2cccnc2)o1	i	0	7	2	0	0
CC(=O)c1cccc(-c2cnc3c(NC=O)cc(-c4ccccc4)cn23)c1	i	30	1	x	x	5
COc1ccccc1CCC(=O)OCC(=O)Nc1cc(S(=O)(=O)N2CCOCC2)ccc1C	i	1	5	0	1	-7
Cc1nc(SCc2c(F)cccc2Cl)c2c(=O)n(C)c(=O)n(C)c2n1	+	-2	5	-10	-1	3
CCC[C@@H]1C[C@@]1(CCC)[C@@H](NP(=O)(c1ccccc1)c1ccccc1)c1ccc(C(=O)OC)cc1	x	x	x	x	x	-1
Cc1[nH]n2c(=O)c3c(nc2c1-c1ccc(Cl)cc1)CCC3	i	54*	-3	-5	2	x
CCn1c2ccccc2c2nc3cc(OC)c(OC)cc3nc21	i	51*	-7	3	-2	5
O=c1cc(CO)occ1OCc1c(F)cccc1Cl	i	-4	-2	-5	-2	-2
CCc1ccc(NC(=O)C2CCC(CNC(=O)[C@@H]3Cc4ccccc4CN3)CC2)cc1 (some centres undefined)	i	2	-7	0	2	5
Oc1ccc2ccccc2c1CN1CCOCC1	i	0	10	6	1	1
Cc1ccc2[nH]c(=O)c3cc(C(=O)N(C)Cc4ccco4)sc3c2c1	i	20	10	-25	4	-8
CN(C)CC(CCC(CN(C)C)C(=O)c1ccccc1)C(=O)c1ccccc1 (centres undefined)	x	-18	41*	9	1	x
O=c1cc(-c2ccc(O)c(O)c2)oc2cc(O)cc(O)c12	i	62*	0	1	5	-10
COc1ccccc1NC(=O)C1CCOC1=O (centres undefined)	i	9	-2	x	x	-25
CC1=C(C(=O)N(C)C)CC(CC(=O)NC(c2ccccc2)c2ccccc2)C(=O)N1CCCN1CCCC1=O (centres undefined)	+	11	0	x	2	18
O=C(N/N=C/c1cccc2ccccc12)c1n[nH]c2c1CCCC2	+	-6	7	0	-1	5
Cc1ccc(S(=O)(=O)N2CCCN(C(=O)CNC(=O)c3ccccc3)CC2)cc1	i	4	5	11	0	-4
CCn1c(SCC(=O)N(C)CCC#N)nc2cc(S(=O)(=O)N3CCOCC3)ccc21	i	0	23*	-1	5	8
Cc1ccc(-c2nnn(CC(=O)N(Cc3ccco3)C(C(=O)NC(C)(C)C)c3ccc(C)o3)n2)o1 (centres undefined)	i	1	4	20	0	-13
Cc1cc(C)n2nc(SCc3nnc(-c4cccs4)o3)nc2n1	i	5	-2	-4	-1	2
CC(C)N1C(=O)S/C(=C/c2ccc3c(c2)n(C)c(=O)n3C)C1=O	i	63*	0	-38	1	0
